Inconclusive results are not listed. The source made the active and inactive calls. The call rests on the fitted dose curve; in most records, active means well fitted inhibition curve with a large enough effect; inconclusive means small, poorly fitted or top-dose-only effect; inactive means flat fitted curve, though single readings scatter. Where a SMILES comes first, the peptide text is derived from it. [ ]: non-standard residue; d: D form. ξ: configuration not given here. ξPhe(βξ-Me) = CC(c1ccccc1)C(N)C(=O)O; GABA = NCCCC(=O)O
These compounds were tested on HACAT (assay: qHTS assay to identify novel small-molecules to repurpose for Merkel cell carcinoma treatment (AID 1296009; further: nearly all actives have a fitted effect of over 60% in size)). Conditions: MCC and control cell lines, CellTiter-Glo viability, 72 h; at 44.8 µM (top of the series) unless noted.
Summary of the method: (§1)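 Cells exposed to NPC (8-point) and MIPE (11-point) compound dilutions for 72 hr at 37 degree celsius; viability read by CellTiter-Glo luminescence, normalized to no-cell and DMSO in-plate controls.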

Row | SMILES | outcome
1 | CC1CC(O)C2(C)C(C(=O)O)=CCCC2C1(C)CCc1ccoc1 (configuration not stated) | inactive
2 | C/C=C(\C)C(=O)O[C@@H]1CC2[C@@H](CC=C3C[C@@H](O[C@H]4C[C@H](OC)[C@H](O[C@H]5C[C@H](OC)[C@H](O[C@H]6C[C@H](OC)[C@H](O[C@H]7C[C@@H](OC)[C@H](O[C@@H]8O[C@H](CO)[C@@H](O)[C@H](O)[C@H]8O)[C@@H](C)O7)[C@@H](C)O6)[C@@H](C)O5)[C@@H](C)O4)CC[C@@]32C)[C@@]2(O)CC[C@H](C(C)=O)[C@@]12C (some centres not stated) | inactive [at 9.27 µM]
3 | C[C@@H]1O[C@@H](O[C@H]2[C@H](OC(=O)[C@]34CCC(C)(C)C[C@H]3C3=CCC5[C@@]6(C)C[C@H](O)[C@H](O[C@@H]7O[C@H](CO[C@@H]8OC[C@H](O)[C@H](O)[C@H]8O)[C@@H](O)[C@H](O)[C@H]7O)C(C)(C)C6CC[C@@]5(C)[C@]3(C)C[C@H]4O)OC[C@@H](O)[C@@H]2O)[C@H](O)[C@H](O[C@@H]2OC[C@](O)(CO)[C@H]2O)[C@H]1O[C@@H]1OC[C@H](O)[C@H](O[C@@H]2OC[C@@H](O)[C@H](O)[C@H]2O)[C@H]1O (some centres not stated) | inactive [at 9.27 µM]
4 | O=C(NCC(=O)N1CC[C@H](NC2CCC(O)(c3ccc(-c4ncccn4)cn3)CC2)C1)c1cccc(C(F)(F)F)c1 (some centres not stated) | inactive
5 | CCNC(=O)CCC/C=C\C[C@@H]1[C@@H](/C=C/C(O)CCc2ccccc2)[C@@H](O)C[C@@H]1O (some centres not stated) | inactive

The compounds below were run on HEK293T in the same assay as above. Conditions: MCC and control cell lines, CellTiter-Glo viability, 72 h; series mostly up to 44.8 µM.
Summary of the method: as §1

Row | SMILES | outcome
6 | O=C(OCc1cccc(O)c1O[C@@H]1O[C@H](CO)[C@@H](O)[C@H](O)[C@H]1O)C1(O)C(=O)C2C=CC1C1C=CC(=O)C(O)(C(=O)OCc3cccc(O)c3O[C@@H]3O[C@H](CO)[C@@H](O)[C@H](O)[C@H]3O)C21 (some centres not stated) | inactive [at 9.27 µM]
7 | C/C=C(\C)C(=O)O[C@H]1[C@H](O)[C@]2(COC(C)=O)[C@H](O)C[C@]3(C)C(=CCC4[C@@]5(C)CC[C@H](O[C@@H]6O[C@H](C(=O)O)[C@@H](O[C@@H]7O[C@H](CO)[C@@H](O)[C@H](O)[C@H]7O)[C@H](O)[C@H]6O[C@@H]6O[C@H](CO)[C@@H](O)[C@H](O)[C@H]6O)[C@](C)(CO)C5CC[C@]43C)[C@@H]2CC1(C)C (some centres not stated) | inactive [at 9.27 µM]
8 | CC(=O)O[C@@H]1C[C@@]23C[C@@]24CC[C@H](OC2OC[C@@H](O)[C@H](O)[C@H]2O)C(C)(C)[C@@H]4CC[C@H]3[C@]2(C)CC3OC4(C[C@@H](C)C3[C@@]12C)OCC1(C)OC14 (some centres not stated) | inactive [at 17.4 µM]
9 | COc1ccc2c(c1O)OC[C@H]1c3ccc(O)cc3O[C@@H]21 | inactive
10 | CC1=CC(=O)C2C(C)(C)CCCC2(C)C12CCC1(COC(=O)C1)O2 (configuration not stated) | inactive
11 | C[C@]1(O)CC[C@@H]2C(C(=O)O)=CO[C@@H](O[C@@H]3O[C@H](COC(=O)c4ccc(O)cc4)[C@@H](O)[C@H](O)[C@H]3O)[C@@H]21 | inactive [at 17.4 µM]
12 | O=C(c1ccccn1)c1cnn2c(-c3ccncc3)ccnc12 | inactive
13 | C=CC1(C)C=C2C(O)CC3C(C)(C(=O)O)CCCC3(C)C2CC1 (configuration not stated) | inactive
14 | COC(=O)C1=CO[C@@H](O[C@@H]2O[C@H](COC(=O)/C=C/c3cc(OC)c(O)c(OC)c3)[C@@H](O)[C@H](O)[C@H]2O)[C@@H]2C(CO)=CC[C@H]12 | inactive [at 17.4 µM]
15 | CC12CCC3C(C)(C)C(O)CCC3(C)C1Cc1c(oc(C(=O)O)cc1=O)O2 (configuration not stated) | inactive
16 | C=C(C)C(C)C1OC23CC4(CO2)C(CCC2C5(C)CCC(OC6OCC(O)C(OC7OC(CO)C(O)C(OC8OCC(O)C(O)C8O)C7O)C6OC6OC(CO)C(O)C6O)C(C)(C)C5CCC24C)C3C(C)(O)C1OC(C)=O (configuration not stated) | inactive [at 9.27 µM]
17 | CC(=O)Oc1cc2c(s1)CCN([C@H](C(=O)C1CC1)c1ccccc1F)C2 | inactive
18 | Cc1ncc([N+](=O)[O-])n1CC(O)CN1CCOCC1 (configuration not stated) | inactive
19 | O=C(c1ccc(NS(=O)(=O)c2cccc3cccnc23)cc1)N1CCN(CC2CC2)CC1 | inactive
20 | C/C(=C\CCC(C)(O)c1ccc(C)cc1)C(=O)O (configuration not stated) | inactive
21 | COc1cc(C2Oc3c(OC)cc(/C=C/C(=O)OC[C@H]4O[C@@H](OC(C)(C)C(=O)O)[C@H](O)[C@@H](O)[C@@H]4O)cc3C2CO)ccc1O (some centres not stated) | inactive [at 17.4 µM]
22 | CC(C)CC1NC(=O)C(C(C)c2ccccc2)NC(=O)C(C(C)C)NC(=O)C(C)NC(=O)CCCNC(=O)C(Cc2c[nH]c3ccccc23)NC(=O)C(C)NC1=O (stereo not drawn) (cyclo([GABA]AV[ξPhe(βξ-Me)]LAW); configuration not given here) | inactive [at 17.4 µM]
